The panel holds about 79,000 compounds, 15% with a hit somewhere; the sample as a whole holds those more often. A number with no mark means an inactive call. The source made the active and inactive calls. Cut-off read from the data, not from the text of the source: active = growth inhibition above about 70%; inactive = the rest.
Tests used:
[1] = NCI Yeast Anticancer Drug Screen. Data for the wt1 strain (AID 149);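 note: 0% = growth of vehicle-treated wt1 cultures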; details: S. cerevisiae wt1 strain (SPY 50644) growth inhibition, stronger effect = higher value
Summary of the method: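 Each compound is tested on wt1 yeast and the loss of growth versus vehicle gives the inhibition value.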

[2] = NCI Yeast Anticancer Drug Screen. Data for the mgt1 strain (AID 153); details: S. cerevisiae mgt1 mutant growth inhibition, stronger effect = higher value
Summary of the method: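 Strain: mgt1 yeast, one of a set carrying defined DNA damage repair or cell cycle control alterations. Compound-treated growth compared with vehicle.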

[3] = NCI Yeast Anticancer Drug Screen. Data for the rad50 strain (AID 155);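 note: 0% = growth of vehicle-only cultures of the same strain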; details: S. cerevisiae rad50 strain growth inhibition, stronger effect = higher value
Summary of the method: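 Vehicle-treated cultures provide the reference for the growth inhibition reported for compound-exposed, repair-deficient yeast.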

[4] = NCI Yeast Anticancer Drug Screen. Data for the mec2-1 strain (AID 157); details: S. cerevisiae mec2-1 strain, stronger effect = higher value
Summary of the method: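 Strain: mec2-1 (DNA repair/cell cycle alteration). Compound exposure, then growth measured; inhibition expressed relative to vehicle.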

[5] = NCI Yeast Anticancer Drug Screen. Data for the rad14 strain (AID 159);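 note: 0% = growth of vehicle-treated control cultures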; details: S. cerevisiae rad14 strain growth inhibition, stronger effect = higher value
Summary of the method: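 Inhibition of growth is reported for a repair-deficient yeast mutant following compound treatment, calculated relative to cultures that received vehicle.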

[6] = NCI Yeast Anticancer Drug Screen. Data for the sgs1 mgt1 strain (AID 161);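 note: 0% = growth of cultures given vehicle only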; details: S. cerevisiae sgs1 mgt1 strain, stronger effect = higher value
Summary of the method: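 Test agents were incubated with a DNA-repair-mutant yeast strain. Growth was then read and compared against vehicle-treated controls.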

[7] = NCI Yeast Anticancer Drug Screen. Data for the CLN2oe strain (AID 163);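 note: 0% = growth of vehicle-only control cultures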; details: S. cerevisiae CLN2oe strain, stronger effect = higher value
Summary of the method: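 Growth of a genetically modified yeast strain is measured after compound exposure and compared with cultures given vehicle alone.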

[8] = NCI Yeast Anticancer Drug Screen. Data for the bub3 strain (AID 167); details: S. cerevisiae bub3 mutant strain, stronger effect = higher value
Summary of the method: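 Mutant yeast screening strain plus compound; vehicle-treated cultures serve as the 0% inhibition reference.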

[9] = NCI Yeast Anticancer Drug Screen. Data for the wt2 strain (AID 169); details: S. cerevisiae wt2 strain growth inhibition, stronger effect = higher value
Summary of the method: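 This strain belongs to a panel of yeast strains with defined genetic alterations in DNA damage repair or cell cycle control. Compounds are applied, and growth inhibition is measured against vehicle-treated cultures.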

[10] = NCI Yeast Anticancer Drug Screen. Data for the mlh1 strain (AID 171);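 note: 0% = growth of vehicle-treated control cultures of the same strain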; details: S. cerevisiae mlh1 strain growth inhibition, stronger effect = higher value
Summary of the method: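 Growth of the mutant yeast strain after compound exposure, expressed as inhibition relative to vehicle-only controls.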

[11] = NCI Yeast Anticancer Drug Screen. Data for the sgs1 strain (AID 173);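 note: 0% = growth of vehicle-only control cultures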; details: S. cerevisiae sgs1 mutant, stronger effect = higher value
Summary of the method: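 Growth of a yeast strain bearing a defined genetic alteration is measured after compound treatment. Inhibition is expressed relative to vehicle-only controls.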

[12] = NCI Yeast Anticancer Drug Screen. Data for the mlh1 rad18 strain (AID 175); details: S. cerevisiae mlh1 rad18 strain growth inhibition, stronger effect = higher value
Summary of the method: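 Read-out is yeast growth inhibition, calculated against vehicle-only controls. The compound was applied to a strain engineered with DNA damage repair alterations.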

[13] = NCI Yeast Anticancer Drug Screen. Data for the rad18 strain (AID 177); details: S. cerevisiae rad18 mutant growth inhibition, stronger effect = higher value
Summary of the method: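 Growth of the mutant yeast strain after compound exposure, normalised to vehicle-only cultures.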

[14] = NCI Yeast Anticancer Drug Screen. Data for the cln2 rad14 strain (AID 165);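 note: 0% = growth equal to vehicle treated cultures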; details: S. cerevisiae cln2 rad14 strain, stronger effect = higher value
Summary of the method: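 Compounds are applied to the cln2 rad14 yeast strain, and growth is then compared with that of vehicle-treated cultures to give inhibition.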

[15] = at 5.0 µM (retest, dose inferred, filed as 0.5)
[16] = at 50.0 µM (retest, dose inferred, filed as 5.0)

CCCCCCCCCC[Se]C#N
growth inhibition ([1]; at 1.2 µM): -4% | growth inhibition ([1]; at 3.7 µM): 2% | growth inhibition ([1]; at 11.0 µM): -3% | growth inhibition ([1]; at 33.0 µM): 6% | growth inhibition ([1]; at 100.0 µM): 48% | growth inhibition ([2]; at 1.2 µM): -2% | growth inhibition ([2]; at 3.7 µM): 0% | growth inhibition ([2]; at 11.0 µM): 0% | growth inhibition ([2]; at 33.0 µM): 16% | growth inhibition ([2]; at 100.0 µM): 95% (active) | growth inhibition ([3]; at 1.2 µM): 2% | growth inhibition ([3]; at 3.7 µM): -38% | growth inhibition [3, 15]: 30% | growth inhibition ([3]; at 11.0 µM): 14% | growth inhibition ([3]; at 33.0 µM): 52% | growth inhibition [3, 16]: 99% (active) | growth inhibition ([3]; at 50.0 µM): 99.4% (active) | growth inhibition ([3]; at 100.0 µM): 97% (active) | growth inhibition ([4]; at 1.2 µM): 1% | growth inhibition ([4]; at 3.7 µM): 4% | growth inhibition [4, 15]: 30% | growth inhibition ([4]; at 11.0 µM): 6% | growth inhibition ([4]; at 33.0 µM): 19% | growth inhibition [4, 16]: 99% (active) | growth inhibition ([4]; at 50.0 µM): 99.6% (active) | growth inhibition ([4]; at 100.0 µM): 77% (active) | growth inhibition ([5]; at 1.2 µM): -1% | growth inhibition ([5]; at 3.7 µM): -2% | growth inhibition ([5]; at 11.0 µM): 4% | growth inhibition ([5]; at 33.0 µM): 31% | growth inhibition ([5]; at 100.0 µM): 99% (active) | growth inhibition [6, 15]: 46% | growth inhibition [6, 16]: 99% (active) | growth inhibition ([6]; at 50.0 µM): 99.3% (active) | growth inhibition ([7]; at 1.2 µM): -1% | growth inhibition ([7]; at 3.7 µM): 0% | growth inhibition ([7]; at 11.0 µM): -4% | growth inhibition ([7]; at 33.0 µM): -7% | growth inhibition ([7]; at 100.0 µM): -3% | growth inhibition ([8]; at 1.2 µM): 0% | growth inhibition ([8]; at 3.7 µM): -2% | growth inhibition [8, 15]: 4% | growth inhibition ([8]; at 11.0 µM): -2% | growth inhibition ([8]; at 33.0 µM): 5% | growth inhibition [8, 16]: 99% (active) | growth inhibition ([8]; at 50.0 µM): 99.5% (active) | growth inhibition ([8]; at 100.0 µM): 90% (active) | growth inhibition ([9]; at 1.2 µM): -2% | growth inhibition ([9]; at 3.7 µM): 7% | growth inhibition ([9]; at 11.0 µM): -1% | growth inhibition ([9]; at 33.0 µM): -2% | growth inhibition ([9]; at 100.0 µM): 79% (active) | growth inhibition ([10]; at 1.2 µM): -1% | growth inhibition ([10]; at 3.7 µM): 0% | growth inhibition ([10]; at 11.0 µM): 6% | growth inhibition ([10]; at 33.0 µM): 26% | growth inhibition ([10]; at 100.0 µM): 90% (active) | growth inhibition ([11]; at 1.2 µM): -1% | growth inhibition ([11]; at 3.7 µM): 1% | growth inhibition ([11]; at 11.0 µM): 13% | growth inhibition ([11]; at 33.0 µM): 54% | growth inhibition ([11]; at 100.0 µM): 96% (active) | growth inhibition [12, 15]: 51% | growth inhibition [12, 16]: 99% (active) | growth inhibition ([12]; at 50.0 µM): 99.3% (active) | growth inhibition ([13]; at 1.2 µM): 4% | growth inhibition ([13]; at 3.7 µM): 6% | growth inhibition ([13]; at 11.0 µM): 18% | growth inhibition ([13]; at 33.0 µM): 63% | growth inhibition ([13]; at 100.0 µM): 98% (active)

CCc1cc2c(cc1-c1csc(C/C(N)=N/O)n1)C(C)(C)CCC2(C)C
growth inhibition [3, 15]: 55% | growth inhibition [3, 16]: 88% (active) | growth inhibition ([3]; at 50.0 µM): 89.5% (active) | growth inhibition [4, 15]: 38% | growth inhibition [4, 16]: 92% (active) | growth inhibition ([4]; at 50.0 µM): 90.7% (active) | growth inhibition [6, 15]: 52% | growth inhibition [6, 16]: 93% (active) | growth inhibition ([6]; at 50.0 µM): 91.4% (active) | growth inhibition [14, 15]: 39% | growth inhibition [14, 16]: 96% (active) | growth inhibition ([14]; at 50.0 µM): 89.7% (active) | growth inhibition [8, 15]: 48% | growth inhibition [8, 16]: 93% (active) | growth inhibition ([8]; at 50.0 µM): 91% (active)

Reference: PubChem BioAssay (NCI)
